PubChem BioAssay AID1259415 (National Center for Advancing Translational Sciences (NCATS), 2018)
The campaign covered roughly 410,000 compounds. About 18,000 (4.4%) were called active. Roughly 7% stayed inconclusive and do not appear here. The entries come from a sample that favours actives as a whole. Values without a mark were called inactive. Cut-off read from the data, not from the text of the source: active = activity change below about -60%; inconclusive = no clear call, values can overlap the other calls; inactive = above about -39%.
% is set by controls: 0 for no effect and ±100 for the full control effect.

Test: qHTS Assay for inhibitors of the human cytomegalovirus (HCMV)
Conditions: HFF cells, HCMV-luciferase reporter, 72 h; at 57.5 µM; active compounds read low
Procedure, shortened: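 Two-dose cell screen: HFF monolayers treated with compounds and infected with luciferase-expressing HCMV at 1 PFU/cell, 72 h at 37C, then lysed for luciferase measurement.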
With `COC(=O)c1cnc(Nc2cc(C)ccc2OC)c2ccccc12` the activity change, negative = inhibition was -31.5%.
`Cc1c(Cl)cccc1NC(=O)c1noc2c1CCCC2` gave an activity change, negative = inhibition of -4.84%.
In the case of `Cc1ccc(OCC(=O)Nc2ccccc2Sc2ccc(Cl)cc2)c([N+](=O)[O-])n1`, the activity change, negative = inhibition was -14.6%.
Work on `COc1cc(OC)cc(-c2c(C#Cc3ccsc3)c3cc(-c4ccc(SC)cc4)ccc3n2C)c1` yielded an activity change, negative = inhibition of -6.32%.
In the case of `COC(=O)[C@@]1(Cc2ccc(F)cc2)[C@H]2c3cc(C(=O)N(C)C)n(CCc4c[nH]c5ccc(OC)cc45)c3C[C@H]2CN1C(=O)c1ccccc1`, the activity change, negative = inhibition was -82.3% (active).
Compound `CCC(C)(C)n1nnnc1C(c1ccc(OC)c(OC)c1)N1CCN(C(=O)c2ccco2)CC1` (centres undefined) has an activity change, negative = inhibition of -20.3%.
With `Cn1c(NC(=O)c2ccccc2)nc2ccccc21` the activity change, negative = inhibition was -84.9% (active).
For `Cc1nc(S(=O)(=O)c2ccc(Br)cc2)nc2c1CCC2`, the activity change, negative = inhibition was 6.93%.
In the case of `CC1(c2cccc([N+](=O)[O-])c2)CC(C)(C)N(C(=O)c2ccccc2)c2ccccc21` (centres undefined), the activity change, negative = inhibition was -23.1%.
Work on `Cc1nc(NC(CC(C)C)C(=O)O)c2nc(C)oc2n1` (centres undefined) yielded an activity change, negative = inhibition of -6.81%.
`CCCC(=O)Nc1ccc(NC(=O)c2sc3ccccc3c2Cl)cc1` gave an activity change, negative = inhibition of 0.957%.
`O=C(CCc1nc(CN2CCN(S(=O)(=O)c3ccc(F)cc3)CC2)no1)N1CCCCC1` gave an activity change, negative = inhibition of -35.8%.
`Cc1ccc(Cn2c(=O)n(-c3ccc(C)cc3)c(=O)c3c2c2cc(C)ccc2n3C)cc1` gave an activity change, negative = inhibition of 5.49%.
With `C=CCN(CC=C)S(=O)(=O)c1ccc(C(=O)Nc2nc3c(s2)CCc2ccccc2-3)cc1` the activity change, negative = inhibition was -86.4% (active).
`COc1ccc(C)cc1NC(=O)CSc1nnc2ccc(-c3ccccn3)nn12` showed an activity change, negative = inhibition of -16.1%.
With `CCN(CC)c1ccc(C2C(C(N)=O)=C(C)Nc3nc(SCc4ccccc4)nn32)cc1` (centres undefined) the activity change, negative = inhibition was -90.4% (active).
`COc1ccc(CNC(=O)c2ccc3c(O)c(S(=O)(=O)c4ccccc4)c(=O)[nH]c3c2)cc1` showed an activity change, negative = inhibition of 6.38%.
For `Cc1ccc(-n2cc3ccc([N+](=O)[O-])cc3n2)cc1`, the activity change, negative = inhibition was 46.8%.
For `Cn1c(CNC(=O)c2ccco2)nnc1SCC(=O)N1CCN(c2ccccc2)CC1`, the activity change, negative = inhibition was 9.34%.
Work on `O=C(NC(c1ccc(Cl)cc1)c1cnccn1)C1CCN(Cc2ccc(Cl)cc2)CC1` (centres undefined) yielded an activity change, negative = inhibition of 18.3%.
Compound `O=C(Cn1c(=O)n(-c2ccc(F)cc2)c(=O)c2sc3ccccc3c21)NC1CCCC1` has an activity change, negative = inhibition of -5.96%.
Compound `CN(c1ccccc1)S(=O)(=O)c1ccc(C(=O)N2CCN(c3ccccc3Cl)CC2)cc1` has an activity change, negative = inhibition of -25.5%.
`CCn1nnc(NC(=O)c2cc(Cl)c(OC)c(Cl)c2)n1` showed an activity change, negative = inhibition of 16.3%.
Work on `COc1ccccc1NC(=O)c1cc(Cl)nnc1Cl` yielded an activity change, negative = inhibition of -22.5%.
`CCOC(=O)c1nnn(CC(=O)NC(=O)Nc2ccccc2F)c1C(=O)OCC` showed an activity change, negative = inhibition of 11.6%.
Compound `CCCCc1nn2c(=O)cc(COC(=O)c3ccccc3NC(=O)C(C)(C)C)nc2s1` has an activity change, negative = inhibition of -7.43%.
With `CCc1c(C)nc2ncnn2c1N1CCC(C(=O)NCc2ccc3c(c2)OCO3)CC1` the activity change, negative = inhibition was -29.2%.
`Cc1cc2oc(=O)cc(CN(C)Cc3ccc(OC(F)F)cc3)c2cc1Cl` showed an activity change, negative = inhibition of 26.8%.
Compound `CCc1ccc(CNC(=O)c2cc3cc4ccc(OC)cc4nc3o2)cc1` has an activity change, negative = inhibition of -26.2%.
`COc1ccc(-c2nonc2NC(=O)c2oc3ccc(F)cc3c2C)cc1OC` showed an activity change, negative = inhibition of -12.8%.
In the case of `CCc1ccccc1N(C)C(=O)C1CCCN(c2ncnc3onc(-c4ccc(F)cc4)c23)C1` (centres undefined), the activity change, negative = inhibition was 6.75%.
With `c1ccc2cc3c(NCCN4CCOCC4)ccnc3cc2c1` the activity change, negative = inhibition was -98.8% (active).
Work on `COc1ccc(-c2cnc(SCCNC(=O)c3ccc4c(c3)OCO4)[nH]2)cc1` yielded an activity change, negative = inhibition of -28.5%.
In the case of `Cc1ccc(C(=O)N/C(=C/c2cccs2)C(=O)N2CCCCC2)cc1`, the activity change, negative = inhibition was -25.9%.
In the case of `COc1ccccc1OCC(O)CN1CCOCC1` (centres undefined), the activity change, negative = inhibition was -100% (active).
Compound `CCCOc1cccc(C(=O)Nc2cccc(NC(=O)c3ccc(C(C)(C)C)cc3)c2)c1` has an activity change, negative = inhibition of 50.3%.
With `Cc1ccccc1C(=O)Nc1sc2c(c1C(=O)N1CCC(C)CC1)CCCC2` the activity change, negative = inhibition was -11.9%.
For `CC12CCC3C(CCC4CC(=O)CCC43C)C1CC(=NO)C2=O` (centres undefined), the activity change, negative = inhibition was 16.3%.
Work on `Cc1c(NC(=O)CN2C(=O)C(=O)N(Cc3ccccc3)C2=O)c(=O)n(-c2ccccc2)n1C` yielded an activity change, negative = inhibition of -22.2%.
Work on `Cc1ccccc1N1CC(C(=O)Nc2ccc3c(c2)OCO3)CC1=O` (centres undefined) yielded an activity change, negative = inhibition of 31.2%.
`COc1ccccc1CN1CCCC(N2CCN(c3ccc(F)cc3)CC2)C1` (centres undefined) gave an activity change, negative = inhibition of -1.19%.
With `CCCCCn1c(=O)[nH]c2cc(C(=O)Nc3ccc(F)cc3)ccc2c1=O` the activity change, negative = inhibition was 3.61%.
For `Cn1nc(-c2ccccc2)c2cc([N+](=O)[O-])ccc21`, the activity change, negative = inhibition was -91.8% (active).
`Cc1ccc(N2CC(c3nnc(Cc4ccccc4Cl)o3)CC2=O)cc1` (centres undefined) gave an activity change, negative = inhibition of -8.78%.
